# DAX1 inh-1 – DAX1 (NR0B1) inhibitors on StAR promoter, primary screen, cell-based, luminescence, SF-1 (NR5A1), full-length DAX-1; hit rate 1.1% among 370,000; HEK293T StAR-luciferase reporter, SF-1/DAX-1 repression relief; inhibition, % at 6.8 µM; AID 652010, 2013;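 active = inhibition above the mean over all tested compounds plus 3 SD, cut at about 3.6% in these data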;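 also: 0% = DAX-1 cells with DMSO and 100% = cells lacking DAX-1 with DMSO; higher inhibition means more luminescence from relief of DAX-1 repression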
# hcDAF12 agonist – H. contortus DAF-12 nuclear receptor activators, primary screen, cell-based, luminescence, HEK293, lit1-tk-luc reporter; HEK293 hcDAF-12 lit1-tk-luc reporter; 0% DMSO, 100% Δ7-dafachronic acid; activation, % at 6.8 µM; hit rate 1.4% among 370,000;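 active = activation above the mean of all tested compounds plus 3 SD, cut at about 5.5% in these data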;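 also: 100% = response to 3 µM Δ7-dafachronic acid high control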
# ssDAF12 agonist – S. stercoralis DAF-12 nuclear receptor activators, primary screen, cell-based, luminescence, HEK293, GRIP1 co-expression, lit1-tk-luc; Nuclear hormone receptor DAF-12 (Strongyloides stercoralis); HEK293 ssDAF-12/GRIP1 lit1-tk-luc reporter; % of 3 µM dafachronic acid response; activation, % at 6.8 µM; hit rate 1% among 370,000;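 active = activation above the mean over all tested compounds plus 3 SD, cut at about 0.9% in these data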;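 also: 0% = DMSO-only wells and 100% = 3 µM delta7-dafachronic acid wells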
# hgDAF-12 ag – H. glycines DAF-12 receptor agonists, primary screen, cell-based, luminescence, HEK293, GAL4 fusion, UAS-luciferase | Nuclear hormone receptor DAF-12 (Heterodera glycines), GAL4 fusion | HEK293 GAL4-hgDAF12 UAS-luciferase reporter, agonist luminescence; normalized to butyrate control | activation, % at 6.8 µM | hit rate 1.8% among 370,000;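 active = activation above a cutoff set at the mean of all screened compounds plus 3 SD, cut at about 10% in these data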;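 also: 0% = DMSO wells and 100% = sodium butyrate wells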
# DAX1 inh-2 – DAX1 (NR0B1) inhibitors, primary screen, cell-based, HEK293, Gal4-DAX1, luciferase luminescence. Nuclear receptor subfamily 0 group B member 1 (Homo sapiens), P51843. HEK293 Gal4-DAX1 luciferase reporter. inhibition, % at 6.75 µM. hit rate 0.99% among 340,000. AID 504766, 2011;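 active = inhibition above the mean over all tested compounds plus 3 SD, cut at about 4.2% in these data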;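 also: 0% = DAX1-transfected cells with DMSO and 100% = empty-vector control cells with DMSO; inhibition shows as a rise in luminescence from relieved DAX1 repression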
# Target sequence (P51843 207-470 limits assumed): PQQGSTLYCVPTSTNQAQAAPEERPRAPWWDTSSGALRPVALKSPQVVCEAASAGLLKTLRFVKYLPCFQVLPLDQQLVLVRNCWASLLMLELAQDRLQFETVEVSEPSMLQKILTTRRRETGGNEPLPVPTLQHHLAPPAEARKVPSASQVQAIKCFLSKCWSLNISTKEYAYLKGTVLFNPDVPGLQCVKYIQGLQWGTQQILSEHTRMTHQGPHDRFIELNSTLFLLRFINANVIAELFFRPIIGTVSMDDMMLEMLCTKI
# DAX1 conf – DAX1 (NR0B1) inhibitors relieving SF-1 repression, confirmation, cell-based, luminescence, HEK293T, full-length DAX-1, SF-1 activated StAR promoter; hit rate 87% among 2,400; inhibition, % at 6.8 µM; HEK293T StAR-promoter luciferase reporter, SF-1/DAX-1 repression; shares compounds with DAX1 inh-1; AID 652134, 2013;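 active = inhibition above the average of every tested compound plus 3 SD, cut at about 3.8% in these data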;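 also: 0% = DAX-1 cells with DMSO and 100% = no DAX-1 control cells with DMSO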
# SF1 AF2mut Luc – StAR reporter signal changes without DAX1, counter-screen for DAX1 inhibitor project, cell-based, luminescence, AF-2 mutant SF-1, transactivation; inhibition, % at 6.8 µM; hit rate 78% among 2,400; HEK293 StAR-luciferase, SF-1 AF2 mutant; shares compounds with DAX1 inh-1;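 active = inhibition above the mean of all tested compounds plus 3 SD, cut at about 3% in these data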;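 also: 0% = DAX-1 transfected cells with DMSO and 100% = cells without DAX-1 with DMSO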
# * marks the source's active call; other numbers are inactive results; . = no result shown. Hits are enriched below; roughly 4.1% of the tested compounds scored in any of these assays.
SMILES,DAX1 inh-1,hcDAF12 agonist,ssDAF12 agonist,hgDAF-12 ag,DAX1 inh-2,DAX1 conf,SF1 AF2mut Luc
C/C(CC(=O)Nc1ccc(Cl)cc1C(F)(F)F)=N\NC(N)=S,-0.6,-0.2,-1.5,-0.6,.,.,.
O=C(Nc1ccccc1Cl)NC1CCCCCCC1,5.2*,0.8,-0.6,6.0,1.8,3.8*,2.4
C[C@H](NS(=O)(=O)c1ccc(Cl)cc1)C(=O)OCC(=O)Nc1cc(S(=O)(=O)N2CCOCC2)ccc1Cl,7.7*,-0.2,-0.7,0.7,-0.3,0.5,0.3
CCOc1ccc(OCc2cccc(C(=O)N3CCOCC3)c2)cc1,5.8*,4.8,1.4*,10.2,-5.6,11.2*,7.7*
CCCCN(C)CCNC(=O)CN1C(=O)CSc2ccc(S(=O)(=O)N3CCCC3)cc21,7.2*,-0.2,-0.7,1.8,1.0,3.3,0.6
O=C(CCc1ccccc1)N[C@H]1[C@@H](OC(=O)c2cccnc2)CCC[C@@]12C(=O)N(Cc1ccccc1)c1ccccc12,-2.0,-4.7,-2.0,-7.8,.,.,.
COCCn1c(C)cc(C(=O)COC(=O)c2ccc(Cl)c(S(N)(=O)=O)c2)c1C,5.5*,2.3,-0.7,3.0,0.7,8.7*,0.7
COC(=O)c1nc(NC(=S)NC(=O)c2cccs2)sc1C,1.2,3.9,0.1,5.3,0.3,.,.
Cc1ccc(S(=O)(=O)Nc2cccc(-c3ccc(N4CCCCCC4)nn3)c2)cc1,4.9*,1.0,-0.7,5.8,0.2,7.5*,4.2*
O=C(N[C@@H]1C[C@@H]2O[C@@H](CO)CC[C@@H]2O[C@@H]1CCc1ccc(-c2ccccc2)cc1)c1cnccn1,-1.6,-0.1,-1.0,8.7,.,.,.
Nc1cc2[nH]c(=O)c3ccccc3c2cc1[N+](=O)[O-],5.4*,2.0,-0.8,6.9,1.4,0.2,-0.9
O=c1cc(N2CCN(c3cccc(C(F)(F)F)c3)CC2)[nH]c(=O)n1-c1ccccc1,.,-0.5,-0.9,3.9,.,.,.
COc1cccc(-c2nc3ccc(C(=O)N4CCCC(O)C4)cc3o2)c1 (stereo unspecified),5.3*,1.5,-0.5,9.3,0.3,7.4*,7.4*
Nc1ccn([C@@H]2O[C@H](C(=O)N[C@H](Cc3ccccc3)C(=O)Nc3ccc4scnc4c3)[C@@H](O)[C@H]2O)c(=O)n1,-1.4,-0.2,-0.4,2.8,.,.,.
O=C(NC(=S)Nc1ccccc1N1CCCCC1)c1ccco1,0.3,0.7,-0.9,0.2,-1.8,.,.
CCOc1cccc(C(=O)Nc2nnc(-c3ccco3)s2)c1,5.0*,4.6,0.7,11.5*,-1.4,15.0*,5.1*
CCN1CCN(S(=O)(=O)c2ccc(Cl)c(C(=O)Oc3ccc(CC(=O)OC)cc3)c2)CC1,-1.6,1.1,-0.8,1.9,-0.1,.,.
COc1ccc(CCNC(=S)N2CCC(Cc3ccccc3)CC2)cc1OC,-0.8,-1.9,-1.6,-4.2,-2.0,.,.
N/C(=N\OC(=O)c1cccc2ccccc12)c1cccc([N+](=O)[O-])c1,0.7,0.4,-1.5,-0.9,0.7,.,.
O=C(c1ccc2oc(CCCc3ccccc3)nc2c1)N1CCCC1,9.0*,5.8*,1.0*,10.8*,1.2,9.5*,6.9*
N#CN1CCC(NS(=O)(=O)c2ccc(C(F)(F)F)cc2)C1 (stereo unspecified),-0.8,-2.2,-1.3,-1.9,-0.8,.,.
COc1c(C=O)c2c(c(OC)c1OC)-c1ccc(OC)c(=O)cc1C(NC(C)=O)CC2 (stereo unspecified),5.1*,1.9,-0.4,-3.8,-0.6,21.0*,-8.3
CC1CC(=O)c2cnc(NCc3ccco3)nc2C1 (stereo unspecified),-0.3,1.1,-1.1,0.9,2.0,.,.
O=C(NCCc1ccc(F)cc1)c1cccc(NC(=O)c2ccccc2)c1,0.2,-2.0,-1.3,-3.3,-1.0,.,.
COc1ccccc1OCc1cc(C(=O)N(C)CCC2CCCCO2)no1 (stereo unspecified),5.0*,2.8,0.2,10.7*,1.9,7.1*,2.8
SMILES,DAX1 inh-1,hcDAF12 agonist,ssDAF12 agonist,hgDAF-12 ag,DAX1 inh-2,DAX1 conf,SF1 AF2mut Luc
O=C(COc1ccc(F)cc1)Nc1ccc2c(c1)OCCO2,5.0*,3.7,-0.6,10.2,0.9,4.2*,2.7
O=C(NNC1CC(=O)N(c2ccccc2)C1=O)c1cccnc1 (stereo unspecified),-0.2,-0.1,-1.3,1.9,1.2,.,.
CCOC(=O)CN1C(=O)[C@]2(OCCC=C[C@H]2C)c2c(Br)cccc21,0.7,-0.5,-1.6,2.6,.,.,.
CC(C)NC(=O)N[C@H]1CC[C@H](CC(=O)NCc2ccc(Oc3ccccc3)cc2)O[C@@H]1CO,4.5*,0.4,-0.8,2.2,.,0.0,2.8
CCOc1ccc(CC(=O)C2C(=O)CCCC2=O)cc1OCC,.,.,.,.,0.0,.,.
C[C@H](O)[C@@H]1CN2CCc3ccc(-c4ccc5c(c4)OCO5)cc3[C@@H]2C[C@@H]1N(C)C(=O)Nc1ccccc1,0.9,0.7,-1.2,2.9,.,.,.
Cc1ccc(Cn2cc(COC(=O)N3CCCC3)nn2)cc1,0.1,-3.9,-0.3,-1.4,.,.,.
CC(C)(C)c1nnc(NC(=O)COc2ccc3c(c2)OCO3)s1,7.9*,1.1,0.0,3.2,1.0,9.1*,7.2*
CCCC(=O)Nc1nc2ccc(C(=O)OCC)cc2s1,-0.2,0.5,-1.1,4.2,3.1,.,.
O=C(Nc1cccc(-c2ccc(N3CCOCC3)nn2)c1)c1ccccc1Cl,5.2*,1.4,-0.2,6.1,-0.4,5.2*,5.0*
C#CCNC(=O)C[C@H]1C[C@@]2(C(=O)OC)C(=C[C@H](COCc3ccccc3)O[C@@H]2C)N(Cc2ccccc2)C1=O,-0.7,-0.1,-0.6,0.3,.,.,.
COC(=O)[C@]12C[C@H](CC(=O)N3CCCCC3)C(=O)N(CCc3ccc(OC)c(OC)c3)C1=C[C@H](COCc1ccccc1)O[C@@H]2C,-0.3,-0.5,-0.8,-0.1,.,.,.
COc1ccc(Cc2nc3ccc(C(=O)N4CCCC4)cc3o2)cc1OC,-0.8,-0.8,-1.1,-1.1,-0.9,.,.
O=C(Nc1ccc(F)cc1)OCc1cn(Cc2ccc(F)c(F)c2)nn1,0.9,-1.2,-1.0,-3.2,.,.,.
COc1cccc(NC(=O)NC2CCCCCCC2)c1,4.8*,1.9,-0.4,9.8,1.1,5.4*,4.3*
CCCCc1nc2cc(C(=O)N3CCC[C@H]3CO)ccc2o1,2.0,1.6,-0.4,4.0,2.5,.,.
